Molecules are shown by their SMILES. Results filed as inconclusive are left out. Where a call stands in place of a potency, no number is given. Active and inactive are the calls of the source. Calls follow the shape of the dose curve; as a rule, active = well fitted inhibition curve with a large enough effect; inconclusive = small, poorly fitted or top-dose-only effect; inactive = no such curve, though single readings can be large or run the other way.

We go through 40 compounds from PubChem BioAssay (NCATS).

This experiment can be described thus: Primary qHTS for inhibitors of La Crosse Virus (LACV) - induced cell death in SH-SY5Y cells (AID 1508616).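 Also: top concentration of the series differs between compounds; higher means more rescue of cells from virus-induced death.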 The following applies: SH-SY5Y LACV cytopathicity rescue, ATP luminescence, 6 d; series mostly up to 4.29 µM. An excerpt:
Assay Provider: Karin Peterson Ph.D.
National Institute of Allergy and Infection Diseases, National Institute of Health
La Crosse Virus (LACV) is a California serogroup mosquito-borne arbovirus, family Peribunyaviridae, which is an endemic pathogen in North America and can induce a rare, life-threatening neurological disease in children. LACV was first isolated in the early 1960s, from a summer "rural encephalitis" case in La Crosse, Wisconsin, USA. Since then, LACV encephalitis cases have been found in more than twenty states, with most cases in the Mississippi and Ohio River basins. The life cycle of LACV is maintained between the vector, the eastern tree-hole mosquito Aedes triseriatus, and vertebrate hosts including eastern gray squirrels (Sciurus carolinensis) and chipmunks (Tamiasstriatus grinseus). […] Most LACV infections in humans are asymptomatic or induce mild clinical symptoms of fever, headache, lethargy and vomiting. However, in some cases LACV can cause severe neuroinvasive disease, including encephalitis, meningitis, and meningoencephalitis, requiring hospitalization. To date, there is neither a licensed vaccine nor a Food and Drug Administration (FDA) approved antiviral therapy available to prevent or treat LACV encephalitis. The primary treatment for viral encephalitis is palliative care due to the lack of therapeutics. In the current study, we conducted a screen of 4,096 FDA approved and bioactive small molecules against LACV, by screening for rescue of LACV-induced cell death in SH-SY5Y cells.
LACV-induced cytopathicity assay
SEQUENCE No. (1,2, 3, etc.); […] (e.g., Cells, Incubation, Reagent, etc.); VALUE and DESCRIPTION.
1. Reagent; 2 uL; Cell solution.
3. Compounds; 23nL; Compound library
4. Reagent; 12 uL; LACV virus
6. Reagent; 24 uL; ATPLite (PerkinElmer)
7. Time; 5 min; Room temperature
8. Detection; Luminescence; View
NOTES (numbers refer to sequence above)
1. Seed 6000 SH-SY5Y cells (ATCC CRL-2266) in 2 microL/well media (DMEM/F12 10% FBS, 1x L-Glutamine, 1x Pyruvate, 1x NEAA, 1x Pen/Strep) in 384-well assay plates (tissue culture treated, white, solid bottom).
2. Incubate at 37 degrees C with 5% CO2 for 24 hr.
3. Dispense 23 nL/well compounds in DMSO via pin transfer.
4. Dispense 12 microL/well of LACV (LACV/human/1978) in media at 0.01 MOI.
5. Incubate at for 6 days at 37C 5% CO2
6. Dispense 24 microL/well of ATPLite 1step Luminescence assay system (PerkinElmer).
7. Incubate for 5 min at room temperature.
8. Read luminescence signal (Viewlux plate reader, PerkinElmer). Data was normalized with DMSO control wells containing LACV as 0%, and DMSO control wells without virus as 100%.
On the technique in general: qHTS replaces the single test concentration by a dilution series.
Turning to `C[C@]12CC[C@@H]3c4ccc(O)cc4CC[C@H]3[C@@H]1C[C@@H](O)[C@@H]2O`, the Potency result was “inactive”. On to `C=C1C[C@H]2[C@@H]3C=C(C)C4=CC(=O)CC[C@]4(C)[C@H]3CC[C@]2(C)[C@@]1(OC(C)=O)C(C)=O`, for which the Potency result is “inactive”. Next, `CC1(C)O[C@@H]2C[C@H]3[C@@H]4C[C@H](F)C5=CC(=O)CC[C@]5(C)[C@H]4[C@@H](O)C[C@]3(C)[C@]2(C(=O)CO)O1`: “inactive”; `CC/C(=C(/CC)c1ccc(O)cc1)c1ccc(O)cc1`: “inactive”. Consider `CCOC(=O)OC(C)OC1=C(C(=O)Nc2ccccn2)N(C)S(=O)(=O)c2ccccc21` (stereo not given), for which the Potency result was “inactive”. With `CC1(C)OC[C@@H](COC(=O)CCc2ccc(OC[C@@H](O)CNCCNC(=O)N3CCOCC3)cc2)O1`, the Potency entry is “inactive”. With `CCCCCCCCCCCCCCCCOP(=O)([O-])OCC[N+](C)(C)C`, the Potency result is “inactive”. `CC(=O)Oc1ccc(C(c2ccc(OC(C)=O)cc2)c2ccccn2)cc1`: the Potency entry is “inactive”. Turning to `NCCc1ccn[nH]1`, the Potency result is “inactive”. Next, `Oc1cc(O)c2c(c1)O[C@H](c1ccc(O)c(O)c1)[C@H](O)C2`: “inactive”; `CN1C2CCC1CC(OC(=O)c1c[nH]c3ccccc13)C2` (stereo not given): “inactive”; `CCCCCCC[N+](CC)(CC)CCCCc1ccc(Cl)cc1`: “inactive”. Take `O=C(OCCOCCO)c1ccccc1Nc1cccc(C(F)(F)F)c1`: the Potency result was “inactive”.

As to `COc1ccc(OC)c(C(O)CNC(=O)CN)c1` (stereo not given), the Potency result was “inactive”. For `CC(C)NC[C@@H](O)COc1cccc2ccccc12`, the Potency entry is “inactive”. Next, `C[C@H]1[C@H](NC(=O)/C(=N/OC(C)(C)C(=O)O)c2csc(N)n2)C(=O)N1S(=O)(=O)O` (stereo in doubt): “inactive”. Regarding `COC1=CC(=O)C[C@@H](C)[C@]12Oc1c(Cl)c(OC)cc(OC)c1C2=O`, the Potency entry is “inactive”. Next, `C[C@@H]1C[C@H]2[C@@H]3CCC4=CC(=O)C=C[C@]4(C)[C@@]3(F)[C@@H](O)C[C@]2(C)[C@H]1C(=O)CO`: “inactive”. Next, `Oc1ccc(Cl)c2cccnc12`: “inactive”; `COc1cc(NS(C)(=O)=O)ccc1Nc1c2ccccc2nc2ccccc12`: “inactive”; `CCC(NC(C)C)C(O)c1ccc(O)c(O)c1` (stereo not given): “inactive”.

Turning to `CNC(=O)CN(CCN(CCN(CC(=O)[O-])CC(=O)NC)CC(=O)[O-])CC(=O)[O-].O.[Gd+3]`, the Potency entry is “inactive”. With `O=C(O)c1cc2cc(Cc3cccnc3)ccc2o1`, the Potency entry is “inactive”. On to `Oc1ccc(O)cc1`, for which the Potency entry was “inactive”. As to `CC(=O)N/N=C/c1ccc([N+](=O)[O-])o1`, the Potency result is “inactive”.

Consider `CCCCCCCCCCCCCCCC[N+](C)(C)CCN(Cc1ccc(OC)cc1)c1ncccn1`, for which the Potency result is “inactive”. With `C[C@H](CCC(=O)O)[C@H]1CC[C@H]2[C@@H]3C(=O)C[C@@H]4CC(=O)CC[C@]4(C)[C@H]3CC(=O)[C@]12C`, the Potency entry is “inactive”. `CCCCC1=NC2(CCCC2)C(=O)N1Cc1ccc(-c2ccccc2-c2nn[nH]n2)cc1`: the Potency entry was “inactive”.

In the case of `CC(=O)OCC(=O)[C@@]12OC(C)(C)O[C@@H]1C[C@H]1[C@@H]3C[C@H](F)C4=CC(=O)C=C[C@]4(C)[C@@]3(F)[C@@H](O)C[C@@]12C`, the Potency entry was “inactive”.

With `N[C@@H](Cc1cnc[nH]1)C(=O)O`, the Potency entry was “inactive”. On to `CC(=O)OCC(=O)NCCCOc1cccc(CN2CCCCC2)c1`, for which the Potency entry was “inactive”.

`C[C@]12CCC(=O)C=C1[C@@H]1C[C@@H]1[C@H]1[C@@H]3[C@@H]4C[C@@H]4[C@@]4(CCC(=O)O4)[C@@]3(C)CC[C@@H]12`: the Potency result is “inactive”. As for `c1ccc(OCc2ccc(CCCN3CCOCC3)cc2)cc1`, the Potency entry was “inactive”. As for `Cc1cc(O)c(C(C)C)cc1Cl`, the Potency result was “inactive”. Consider `Cc1c(C(C)C)c(=O)n(-c2ccccc2)n1C`, for which the Potency entry is “inactive”. With `NC(CO)(CO)CO`, the Potency entry was “inactive”. With `Cc1c(C(N)=O)cc([N+](=O)[O-])cc1[N+](=O)[O-]`, the Potency result is “inactive”. Regarding `C[C@]12CC[C@H]3[C@@H](CCC4=CC(=O)CC[C@@]43C)[C@@H]1CC[C@@H]2C(=O)CO`, the Potency entry was “inactive”. Turning to `C#C[C@]1(O)CC[C@H]2[C@@H]3CCC4=CC(=O)CC[C@@H]4[C@H]3CC[C@@]21C`, the Potency result is “inactive”.

On to `CCN1CCC[C@H]1CNC(=O)c1c(OC)ccc(Br)c1OC`, for which the Potency result was “inactive”.
